# Test results published in the supplement of paper PMC8728848.
# The full list was thinned out, with the strongest signals kept by preference.
# B1: PX9937J-pdi-523-26-523 (Parabacteroides distasonis) (protein)
# chain: EPVSSISDANYWKSPDLFKAFNIGLHGLLRSQSSYNIFVLGEPRSDIYGDQPFGGEATQGVERFSYNTINAEFTGISNFANFYTTLNQINLMIRRTNETDLLGEAEKNYYLGQAYGLRAYIYFHLLRSWGDVIITTEPTLGSELDISHLDKAASPASEVMDLIKKDIDASEKAFGGDYSYKQGKCYWSKPATLMLKGEVYLWSGRQMGGGTGDYTVAKTALQDLQQNGNLKLQEKFTDVFSFNNKENSEMIFALHSGKEDDFMMWRDYNWRNNMVPQREYMAGYCDETGTPFLEIPGYNLQGLMRYQVKKDHYLKSFREGDTRLKGTLKAVYKKHEDGTLEYIAPIQYKFQGTTLEGSNERSWYDDYPIYRYADALLLLAEAKALLGEDPSTEINAVRERAYGSEYFNAHKNEVAYPNDKGSFYNDNPFEAGDENVMEAILKERLREFFFEGKRWYDLRRFGKDYVLKYTTAQESRLLWPINEGALTNNPALKQTPGY
# Columns and labels:
# Experiment in all cases: glycan array binding signal (z-score within array); higher = stronger binding
# Conditions in all cases: glycan notation: IUPAC condensed, linker removed
# [1] = target: Fuc(a1-2)Gal(b1-3)GlcNAc(b1-3)[Fuc(a1-2)Gal(b1-3)GlcNAc(b1-6)]GalNAc
# In short: (§1)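 The Consortium for Functional Glycomics database supplied 3228 glycan arrays, of which those lacking an available protein sequence were dropped. The binding signal, a within-array Z-score, was averaged across arrays of the same protein sequence and across linkers. Negative scores can be read as non-binding.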
# Fuc(a1-2)Gal(b1-4)Glc6S = target: Fuc(a1-2)Gal(b1-4)Glc6S
# In short: as §1
# [2] = target: Fuc(a1-2)Gal(b1-4)GlcNAc(b1-2)Man(a1-3)[Fuc(a1-2)Gal(b1-4)GlcNAc(b1-2)Man(a1-6)]Man(b1-4)GlcNAc(b1-4)[Fuc(a1-6)]GlcNAc
# In short: as §1
# [3] = target: Fuc(a1-2)[Gal(a1-3)]Gal(b1-3)GalNAc
# In short: as §1
# [4] = target: Fuc(a1-2)[Gal(a1-3)]Gal(b1-4)GlcNAc(b1-3)[Fuc(a1-2)[Gal(a1-3)]Gal(b1-4)GlcNAc(b1-6)]GalNAc
# In short: as §1
# [5] = target: Fuc(a1-2)[GalNAc(a1-3)]Gal(b1-4)GlcNAc(b1-3)Gal(b1-4)GlcNAc(b1-3)Gal(b1-4)GlcNAc
# In short: as §1
# [6] = target: Fuc(a1-3)[Gal(b1-4)]Glc6S
# In short: as §1
# [7] = target: Fuc(a1-3)[Gal(b1-4)]GlcNAc(b1-6)GalNAc
# In short: as §1
# [8] = target: Fuc(a1-3)[Gal(b1-4)]GlcNAc6S
# In short: as §1
# Gal(a1-2)Gal = target: Gal(a1-2)Gal
# In short: as §1
# Gal(a1-4)Gal(b1-4)Glc = target: Gal(a1-4)Gal(b1-4)Glc
# In short: as §1
# [9] = target: Gal(a1-4)Gal(b1-4)GlcNAc(b1-2)Man(a1-3)[Gal(a1-4)Gal(b1-4)GlcNAc(b1-2)Man(a1-6)]Man(b1-4)GlcNAc(b1-4)GlcNAc
# In short: as §1
# [10] = target: Gal(b1-3)GlcNAc(b1-2)Man(a1-3)[Gal(b1-3)GlcNAc(b1-2)Man(a1-6)]Man(b1-4)GlcNAc(b1-4)GlcNAc
# In short: as §1
# [11] = target: Gal(b1-3)GlcNAc(b1-3)Gal(b1-4)GlcNAc(b1-2)Man(a1-3)[Gal(b1-3)GlcNAc(b1-3)Gal(b1-4)GlcNAc(b1-2)Man(a1-6)]Man(b1-4)GlcNAc(b1-4)GlcNAc
# In short: as §1
# [12] = target: Gal(b1-3)GlcNAc(b1-3)Gal(b1-4)GlcNAc(b1-6)[Gal(b1-3)GlcNAc(b1-3)]Gal(b1-4)Glc
# In short: as §1
# [13] = target: Gal(b1-3)GlcNAc(b1-3)Gal(b1-4)[Fuc(a1-3)]GlcNAc(b1-6)[Gal(b1-3)GlcNAc(b1-3)]Gal(b1-4)Glc
# In short: as §1
# [14] = target: Gal(b1-3)GlcNAc(b1-3)GalNAc
# In short: as §1
# [15] = target: Gal(b1-3)GlcNAc(b1-6)Gal(b1-4)GlcNAc
# In short: as §1
# [16] = target: Gal(b1-3)[Fuc(a1-4)]GlcNAc(b1-3)Gal(b1-4)[Fuc(a1-3)]GlcNAc
# In short: as §1
# Gal(b1-4)GlcNAc = target: Gal(b1-4)GlcNAc
# In short: as §1
# [17] = target: Gal(b1-4)GlcNAc(b1-3)Gal(b1-4)GlcNAc
# In short: as §1
# [18] = target: Gal(b1-4)GlcNAc(b1-3)Gal(b1-4)GlcNAc(b1-2)[Gal(b1-4)GlcNAc(b1-3)Gal(b1-4)GlcNAc(b1-6)]Man(a1-6)[Gal(b1-4)GlcNAc(b1-3)Gal(b1-4)GlcNAc(b1-2)Man(a1-3)]Man(b1-4)GlcNAc(b1-4)GlcNAc
# In short: as §1
# [19] = target: Gal(b1-4)GlcNAc(b1-3)Gal(b1-4)GlcNAc(b1-3)Gal(b1-4)GlcNAc(b1-3)Gal(b1-4)GlcNAc(b1-2)Man(a1-3)[Gal(b1-4)GlcNAc(b1-3)Gal(b1-4)GlcNAc(b1-3)Gal(b1-4)GlcNAc(b1-3)Gal(b1-4)GlcNAc(b1-2)Man(a1-6)]Man(b1-4)GlcNAc(b1-4)[Fuc(a1-6)]GlcNAc
# In short: as §1
# [20] = target: Gal(b1-4)GlcNAc(b1-3)Gal(b1-4)GlcNAc(b1-3)Gal(b1-4)GlcNAc(b1-3)Gal(b1-4)GlcNAc(b1-3)Gal(b1-4)GlcNAc(b1-3)Gal(b1-4)GlcNAc(b1-2)Man(a1-3)[Gal(b1-4)GlcNAc(b1-3)Gal(b1-4)GlcNAc(b1-3)Gal(b1-4)GlcNAc(b1-3)Gal(b1-4)GlcNAc(b1-3)Gal(b1-4)GlcNAc(b1-3)Gal(b1-4)GlcNAc(b1-2)Man(a1-6)]Man(b1-4)GlcNAc(b1-4)GlcNAc
# In short: as §1
# [21] = target: Gal(b1-4)GlcNAc(b1-3)Gal(b1-4)GlcNAc(b1-3)GalNAc
# In short: as §1
# [22] = target: Gal(b1-4)GlcNAc(b1-3)GalNAc
# In short: as §1
# [23] = target: Gal(b1-4)GlcNAc(b1-3)[Gal(b1-4)GlcNAc(b1-6)]Gal(b1-4)GlcNAc
# In short: as §1
# [24] = target: Gal(b1-4)GlcNAc(b1-6)[Gal(b1-4)GlcNAc(b1-3)]GalNAc
# In short: as §1
binder,measurement,setting,value
B1,glycan array binding signal (z-score),[1],-0.127
same,glycan array binding signal (z-score),Fuc(a1-2)Gal(b1-4)Glc6S,-0.759
same,glycan array binding signal (z-score),[2],0.953
same,glycan array binding signal (z-score),[3],-0.16
same,glycan array binding signal (z-score),[4],-0.426
same,glycan array binding signal (z-score),[5],-0.377
same,glycan array binding signal (z-score),[6],-0.103
same,glycan array binding signal (z-score),[7],-0.093
same,glycan array binding signal (z-score),[8],5.71
same,glycan array binding signal (z-score),Gal(a1-2)Gal,-0.363
same,glycan array binding signal (z-score),Gal(a1-4)Gal(b1-4)Glc,0.596
same,glycan array binding signal (z-score),[9],2.9
same,glycan array binding signal (z-score),[10],-0.12
same,glycan array binding signal (z-score),[11],3.05
same,glycan array binding signal (z-score),[12],0.461
same,glycan array binding signal (z-score),[13],-0.698
same,glycan array binding signal (z-score),[14],-0.708
same,glycan array binding signal (z-score),[15],-0.374
same,glycan array binding signal (z-score),[16],-0.34
same,glycan array binding signal (z-score),Gal(b1-4)GlcNAc,0.078
same,glycan array binding signal (z-score),[17],-0.225
same,glycan array binding signal (z-score),[18],10.4
same,glycan array binding signal (z-score),[19],0.026
same,glycan array binding signal (z-score),[20],8.6
same,glycan array binding signal (z-score),[21],6.57
same,glycan array binding signal (z-score),[22],-0.086
same,glycan array binding signal (z-score),[23],-0.21
same,glycan array binding signal (z-score),[24],-0.149
